Results taken from PubChem BioAssay (NCATS).
Results filed as inconclusive are left out. Entries that show only a call come without a potency. Activity calls are given as the source filed them. Calls follow the shape of the dose curve; as a rule, active = well fitted cell-killing curve with a large enough effect; inconclusive = small, poorly fitted or top-dose-only effect, or effect the other way; inactive = flat fitted curve, though single readings scatter.

test: Cell Viability - LYMP2-003 (AID 965); conditions: LYMP2-003 lymphoblastoid cell viability; series mostly up to 92.2 µM;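 also: cells exposed to compounds for 24 h before reading; nearly all actives have a fitted effect of over 50% in size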
Description: NIH Chemical Genomics Center [NCGC]
NIH Molecular Libraries Screening Centers Network [MLSCN]
National Institutes of Environmental Health Sciences [NIEHS]
National Toxicology Program [NTP]
We have developed a 1536-well cell-based assay for quantitative high throughput screening (qHTS) against a number of cell lines to determine in vitro cytotoxicity of small molecules. This particular assay uses a human lymphoblastoid cell line (LYMP2-003) purchased from Coriell Institute for Medical Research.
NCGC Assay Protocol Summary:
The CellTiter-Glo luminescent cell viability assay (Promega) is a homogeneous method to measure the number of viable cells in culture. The end point readout of this assay is based on quantitation of intracellular ATP, an indicator of metabolic activity, using the luciferase reaction. Luciferase catalyzes the oxidation of beetle Luciferin to oxyluciferin and light in the presence of ATP. The luminescent signal is proportional to amount of ATP present.
Using the CellTiter-Glo luminescent cell viability assay, the amount of cellular ATP was measured in the lymphoblastoid cell line with complete culture medium following compound treatment for 24 hours. The assay was performed in opaque white Kalypsys 1536-well plates. In the screen, tetraoctylammonium bromide was used as positive control. Library compounds were measured for their ability to cause acute toxicity in the cell line, as reflected by a decrease in intracellular ATP levels, in a concentration-dependent manner. […] AC50 values were determined from concentration-response data modeled with the standard Hill equation.
qHTS protocol for CellTiter Glo lymphoblastoid cellular assay
[Step] [Parameter] [Value] [Description]
1. Reagent; 5 uL; 2500 lymphoblastoid cells/well
2. Time; 5 hr; 37 C incubation
4. Controls; 23 nL; Tetraoctylammonium bromide 6.4pM to 92 uM
5. Time; 24 hr; 37 C incubation
6. Reagent; 5 uL; CellTiter Glo reagent
7. Time; 30 min; Room Temperature
8. Detection; Luminescence; Viewlux plate reader
Keywords: cell viability, cytotoxicity, lymphoblastoid cell line, luminescence, NTPHTS, NTPHTS_NCGC, NIEHS, DSSTox, MLSMR, MLSCN, NIH Roadmap, qHTS, NCGC
Potency is read from the fitted curve at half-maximal effect.

Question: With `c1c[nH]cn1` as the compound, how does the Potency read?
Answer: Its Potency is “inactive”.

Question: With `Cc1ccc(S(N)(=O)=O)cc1` as the compound, how does the Potency read?
Answer: Its Potency is “inactive”.

Question: Which Potency does the source give for `CCCCC(CC)COC(=O)COc1ccc(Cl)cc1Cl` (stereo not given) here?
Answer: Its Potency is “inactive”.

Question: With `CCCCCCCC/C=C\CCCCCCCC(=O)N(CCO)CCO` as the compound, how does the Potency read?
Answer: The Potency was “inactive”.

Question: Which Potency does the source give for `CCCCCCN` here?
Answer: Its Potency is “inactive”.

Question: Which Potency does the source give for `Oc1ccc2c(c1)OCO2` here?
Answer: Its Potency is “inactive”.

Question: For `Oc1cc2c(cc1O)[C@H]1c3ccc(O)c(O)c3OC[C@@]1(O)C2`, which Potency is on record?
Answer: The Potency was 31.6 µM (active).

Question: For `O=C(Cl)c1ccc([N+](=O)[O-])cc1`, which Potency is on record?
Answer: Its Potency is “inactive”.

Question: Which Potency does the source give for `c1ccc(SCCSc2ccccc2)cc1` here?
Answer: Its Potency is “inactive”.

Question: For `C=CC1CO1` (stereo not given), which Potency is on record?
Answer: Its Potency is “inactive”.

Question: For `OCC(CO)(CBr)CBr`, which Potency is on record?
Answer: The Potency was “inactive”.

Question: With `CCN(CC)c1ccc2c(C)cc(=O)oc2c1` as the compound, how does the Potency read?
Answer: The Potency was “inactive”.

Question: Which Potency does the source give for `COc1ccc([N+](=O)[O-])cc1N` here?
Answer: The Potency was “inactive”.

Question: Which Potency does the source give for `Cc1cc(-c2ccc(N=Nc3cc(S(=O)(=O)O)c4ccccc4c3N)c(C)c2)ccc1N=Nc1cc(S(=O)(=O)O)c2ccccc2c1N` here?
Answer: The Potency was “inactive”.

Question: With `Cc1c2ccccc2c(C)c2c1ccc1ccccc12` as the compound, how does the Potency read?
Answer: Its Potency is “inactive”.

Question: Which Potency does the source give for `CCCCCCCCC1CO1` (stereo not given) here?
Answer: Its Potency is “inactive”.

Question: With `c1ccncc1` as the compound, how does the Potency read?
Answer: The Potency was “inactive”.

Question: For `OCC(CBr)(CBr)CBr`, which Potency is on record?
Answer: The Potency was “inactive”.

Question: With `CCCCNCC` as the compound, how does the Potency read?
Answer: Its Potency is “inactive”.

Question: With `Brc1cc(Br)c(Oc2cc(Br)c(Br)cc2Br)cc1Br` as the compound, how does the Potency read?
Answer: Its Potency is “inactive”.

Question: Which Potency does the source give for `C/C(Cl)=C/CCl` here?
Answer: The Potency was “inactive”.

Question: Which Potency does the source give for `Cc1c(N)cccc1Cl` here?
Answer: The Potency was “inactive”.

Question: For `COc1ccc(C)cc1N`, which Potency is on record?
Answer: The Potency was “inactive”.

Question: Which Potency does the source give for `CC1=C(/C=C/C(C)=C/C=C/C(C)=C/C=O)C(C)(C)CCC1` here?
Answer: Its Potency is 50.1 µM (active).

Question: Which Potency does the source give for `CC(=O)OCc1ccc2c(c1)OCO2` here?
Answer: The Potency was “inactive”.

Question: Which Potency does the source give for `c1ccc2c(c1)ccc1ccccc12` here?
Answer: The Potency was “inactive”.

Question: With `Nc1ccc(N=Nc2ccccc2)c(N)c1` as the compound, how does the Potency read?
Answer: The Potency was “inactive”.

Question: Which Potency does the source give for `CCC(Cl)CC(Cl)C(Cl)C(Cl)C(Cl)C(C)Cl` (stereo not given) here?
Answer: Its Potency is “inactive”.

Question: Which Potency does the source give for `O=c1[nH]ncc2ccccc12` here?
Answer: Its Potency is “inactive”.

Question: For `CCCCCCc1ccc(-c2ccc(C#N)cc2)cc1`, which Potency is on record?
Answer: The Potency was “inactive”.

Question: Which Potency does the source give for `O=C(OCC1CO1)C1CCCCC1C(=O)OCC1CO1` (stereo not given) here?
Answer: The Potency was 50.1 µM (active).

Question: For `Nc1cc([N+](=O)[O-])ccc1O`, which Potency is on record?
Answer: Its Potency is “inactive”.

Question: For `C=C1CC[C@H](O)C/C1=C/C=C1\CCC[C@]2(C)[C@@H]([C@H](C)CCCC(C)C)CC[C@@H]12`, which Potency is on record?
Answer: Its Potency is 39.8 µM (active).

Question: Which Potency does the source give for `c1ccc(Nc2cccc3ccccc23)cc1` here?
Answer: The Potency was “inactive”.

Question: For `O=C(O)c1cc(N=Nc2ccc([N+](=O)[O-])cc2)ccc1O`, which Potency is on record?
Answer: The Potency was “inactive”.

Question: With `CC(CCC(=O)O)(c1ccc(O)cc1)c1ccc(O)cc1` as the compound, how does the Potency read?
Answer: The Potency was “inactive”.

Question: Which Potency does the source give for `CCCCCCCCOc1ccc(C(=O)O)cc1` here?
Answer: The Potency was “inactive”.

Question: Which Potency does the source give for `C/C=C1/C(=O)C[C@H]2[C@@H]3CCC4=CC(=O)CC[C@]4(C)[C@H]3CC[C@]12C` here?
Answer: Its Potency is “inactive”.

Question: With `C/C=C/C=C/C=O` as the compound, how does the Potency read?
Answer: The Potency was 39.8 µM (active).

Question: With `CCCCOC(=O)COc1ccc(Cl)cc1Cl` as the compound, how does the Potency read?
Answer: Its Potency is “inactive”.
